Laboratory results as given in PubChem BioAssay (NCI).
About 83,000 compounds went through this panel and 20% of them were active in at least one assay; those are over-represented in the sample as a whole.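 Cell lines were cultured in 96-well plates, exposed to a single compound concentration, and assessed for percent growth 48 hours later.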 Values without a mark were called inactive. Calls of active or inactive are those of the source. Rule for the calls: active = growth percent below 10; inactive = the rest.

Each compound was assayed on HL-60(TB) leukemia (assay: NCI-60 one-dose screen, 48 h (100 = growth as untreated, 0 = no growth, -100 = all killed)). Settings: 10 µM unless noted.

Row | Structure (SMILES) | growth
1 | CC1(c2ccccc2)NC(=O)N(CC(=O)Nc2ccc(C(=O)/C=C/C=C/c3ccccc3)cc2)C1=O (stereo not given) | 36.8%
2 | CCCCCCCCc1ccc(C(=O)Nc2ccc(C)cc2C(=O)O)cc1 | 92.2%
3 | Cn1cc(-c2nc(N)nnc2-c2c[nH]c3ccc(F)cc23)c2cccnc21 | 37.2%
4 | O=c1cc(-c2ccccc2)oc2cc(OCCCCNCc3ccccc3)cc(O)c12 | -65.6% (active)
5 | COc1cc2c3c(n(CCCn4ccnc4)c(=O)c2cc1OC)-c1nc2c(cc1C3=O)OCO2 | 75.8%
6 | CC(C)C[C@H](NC(=O)[C@@H]1CCCCCCCCCCC(=O)N[C@@H](CC(=O)N2CCC[C@@H]2C2CCCC2)C(=O)N1)B(O)O | -33.3% (active)
7 | CC1=C(C#N)C2=NNCC(c3ccccc3)=NN2C(c2ccccc2)=C1 | 138%
8 | COc1cnc2c(c1)C(=O)c1c-2n(CCCNCCO)c(=O)c2cc(OC)c(OC)cc12 | 61.3%
9 | O=C(COc1ccc(NC(=O)Nc2ccc(Cl)cc2)cc1)N/N=C/c1ccccc1 | 45.8%
10 | O=CNc1cccc(-n2cnc3cc(-c4ccc(O)cc4)ccc32)c1 | 8.14% (active)
11 | C#C[C@]1(O)CC[C@H]2[C@@H]3CC=C4c5sc(Nc6ccc(N(C)C)cc6)nc5CC[C@]4(C)[C@H]3CC[C@@]21C | -26.1% (active)
12 | Cc1ccc(/C(N)=N/c2sc(-c3ccccc3)nc2-c2ccccc2)cc1 | 87%
13 | O=C1Nc2ccccc2/C1=C/C(=O)c1cc2ccccc2oc1=O | 102%
14 | CC(Nc1ncnc2ccc(-c3ccc4oc(N)nc4c3)cc12)c1ccccc1 (stereo not given) | -71.4% (active)
15 | O=[N+]([O-])c1ccc(/C=C/c2nc3ccccc3n3c(=S)[nH]nc23)cc1 | 79.1%
16 | O=C(N=Nc1c(O)[nH]c2ccc([N+](=O)[O-])cc12)c1ccc2nc(-c3ccccc3)[nH]c2c1 | 84.7%
17 | Cc1ccc(-c2cc(C(=O)N=Nc3c(O)[nH]c4ccc(Br)cc34)c3ccccc3n2)cc1 | 15.8%
18 | Cc1cccc(NC(=O)CN2CCN(c3ncnc4c3cnn4-c3ccccc3)CC2)c1 | 88.3%
19 | COc1cc2oc(-c3cccc(C(=O)Nc4ccc(Cl)cc4)c3)cc(=O)c2c(OCCNC(=O)[C@@H](N)CO)c1OC | -29.2% (active)
20 | Cn1cc(-c2nnc(N)nc2-c2c[nH]c3ccccc23)c2cc(Br)cnc21 | 13.6%

Row | Structure (SMILES) | growth
21 | COc1ccccc1[C@H]1C(C(=O)c2ccc(Cl)cc2)C2(N[C@@H]1c1ccccc1)C(=O)Nc1ccccc12 (stereo not given in full) | -29.6% (active)
22 | Cc1ccc(S(=O)(=O)c2nc(S(=O)(=O)c3ccc(C)cc3)c(Cl)s2)cc1 | 15.9%
23 | N#CC1=C(c2ccco2)Nc2c(c(-c3ccccc3)nn2-c2ccccc2)C12C(=O)Nc1ccc(Br)cc12 (stereo not given) | 51.1%
24 | CC(=O)/C=C/c1cccc2c1C(=O)NC(C)(c1cc3cc(Br)ccc3oc1=O)N2 (stereo not given) | -29.3% (active)
25 | CC(=O)Nc1ccc(-n2cnc3cc(-c4ccc(O)cc4)ccc32)cc1C | 26.6%
26 | CO[C@@H]1CSSC1Cn1nc(-c2ccc(Oc3ccccc3)cc2)c2c(N)ncnc21 (stereo not given in full) | 13.3%
27 | COc1ccc2[nH]c(O)c(N=Nc3nc(-c4ccccc4)cs3)c2c1 | 71.6%
28 | CN1C(=O)/C(=C/c2ccc3ncsc3c2)NC1=NC12CC3CC(CC(O)(C3)C1)C2 | -16.6% (active)
29 | CC(=O)Nc1ccc(-c2cn(-c3cccc(C(=O)Nc4cccc(OC(F)(F)F)c4)c3)nn2)cn1 | 95.1%
30 | Cc1ccc(/C=C/c2n(Cc3ccc4ccccc4c3)c3ccccc3[n+]2Cc2ccc3ccccc3c2)cc1 | -45.5% (active)
31 | COc1c(B(O)O)cccc1-c1nc2ccc3cn[nH]c3c2c2c1CCCC2 | 47.6%
32 | COc1ccc(/C(C)=N/N=C2C(=O)N(C)c3ccc(Br)cc32)cc1S(N)(=O)=O | 99%
33 | CC(C)(C)c1cc(-c2cc(-c3ccccc3)[nH]c(=O)c2C#N)cc(C(C)(C)C)c1 | 82.3%
34 | COc1ccc2[nH]c(=O)c(CSc3ccc(Nc4nccc(-c5ccc(Cl)cc5)n4)cc3)cc2c1 | 86.1%
35 | NS(=O)(=O)c1ccc(N=Nc2c(O)n(CC(=O)Nc3ccccc3Br)c3ccccc23)cc1 | 76.6%
36 | CS(=O)(=O)Nc1ccc(-c2ccc3c(c2)ncn3-c2ccc(NC(=O)Nc3ccc(Br)cc3)cc2)cc1 | -42% (active)
37 | CN1CCN(c2ccc3c4c(cccc24)C(=O)N(c2cccc(-c4nn(-c5ccccc5)cc4-c4nc5ccccc5s4)c2)C3=O)CC1 | 102%
38 | O=C(NC(=S)N1CCN(c2ncnc3c2cnn3-c2ccccc2)CC1)c1ccc(F)cc1 | 64.8%
39 | Oc1cncc(-c2ccc3ncnc(N4CCc5cc(F)c(Cl)cc54)c3c2)c1 | 84.7%
40 | Cn1cc(-c2cc3nc(-c4c[nH]c5ccccc45)cc(N)n3n2)c2cc(Cl)ccc21 | -24.8% (active)
